From PubChem
Six1-Eya2 inh – Six1/Eya2 interaction inhibition | Q15475+O00167 | AlphaScreen GST-Six1/His-Eya2 binding, biochemical; hits give low values | activity change, % (concentration not given with the values) | actives 0.56% (n = 360,000) | AID 651725; in the data active means activity change below about -65%; inconclusive means mostly about -30% to -63%
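Six1/Eya2 binding was read as AlphaScreen signal after compounds were pinned into GST-Six1 plus His-tagged Eya2 (5X stock 250/500 nM) in pH 8.0 Tris/NaCl/TCEP buffer, beads added, then incubated 1 h, 37 C, dark.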
Eya2 inh – Eya2 (human) phosphatase inhibition; O00167; recombinant Eya2, OMFP fluorescence dephosphorylation (OMFP is methylfluorescein phosphate); Potency, µM (highest dose often 76.9 µM), most hits filed as inhibitors; actives 0.006% (n = 330,000)
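Eya2 protein (added as 0.2 uM solution) was preincubated with compound for 10 min at ambient temperature in 50 mM HEPES pH 7.5, 50 mM NaCl, 5 uM MgCl2, 0.05% BSA, 1 mM DTT. OMFP (added at 50 uM) then reacted 10 min; fluorescence read at 485/525 nm.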
CBFb-RUNX1 inh – CBF-beta/RUNX1 interaction disruption; Q01196+Q13951; AlphaScreen CBFb-His/RUNX1-biotin binding, biochemical; Potency, µM (top dose mostly 59.8 µM), actives largely listed as inhibitors; 230,000 tested, under 10 active
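AlphaScreen binding: CBFb-His and RUNX1-biotin (30 nM each) preincubated 20 min, compound added for 15 min, then nickel and streptavidin beads for 90 min, all at room temperature. Disruption of the interaction by any mechanism counts as activity.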
MBNL1 CUG block – MBNL1-poly(CUG) RNA binding inhibition | Q9NR56 | TR-FRET MBNL1-His/biotin-(CUG)12 binding, 665/545 ratio | Potency, µM (series often up to 57.5 µM), usual class: inhibitors | actives 0.036% (n = 280,000) | AID 2675; active means well fitted inhibition curve with a large enough effect in the signal ratio, with a control signal flat, not every such curve was filed as active; inconclusive means small, poorly fitted or top-dose-only effect, or effect the other way, or a change in a side signal; inactive means no such curve, though single readings can be large or run the other way; the % refers to the signal ratio
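Inhibition of protein-RNA binding appears as loss of TR-FRET between terbium anti-His antibody on MBNL1-His and streptavidin-XL665 on biotin-(CUG)12. Activity is normalized to buffer-only and uninhibited-complex controls.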
CtBP-E1A inh – blocks the CtBP interaction with E1A; activity change, % (no concentration beside the values); actives 0.49% (n = 340,000); AID 651724; AlphaScreen GST-E1A/His-CtBP binding, 1536-well; hits give low values; in the data active means activity change below about -65%; inconclusive means mostly about -30% to -63%
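Homogeneous bead-based format: GST-tagged E1A captured on glutathione donor beads, His-tagged CtBP on nickel acceptor beads; compounds precede bead addition by 2 h at 37 °C.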
L3MBTL1 inh – inhibitors of human L3MBTL1. actives 0.66% (n = 230,000). AlphaScreen L3MBTL1–H3K9me1 peptide binding. Q9Y468. Potency, µM (doses to about 57.1 µM), hits mostly inhibitors. AID 485360; further: nearly all actives have a fitted effect of over 60% in size
Target sequence (Q9Y468 whole entry, looked up): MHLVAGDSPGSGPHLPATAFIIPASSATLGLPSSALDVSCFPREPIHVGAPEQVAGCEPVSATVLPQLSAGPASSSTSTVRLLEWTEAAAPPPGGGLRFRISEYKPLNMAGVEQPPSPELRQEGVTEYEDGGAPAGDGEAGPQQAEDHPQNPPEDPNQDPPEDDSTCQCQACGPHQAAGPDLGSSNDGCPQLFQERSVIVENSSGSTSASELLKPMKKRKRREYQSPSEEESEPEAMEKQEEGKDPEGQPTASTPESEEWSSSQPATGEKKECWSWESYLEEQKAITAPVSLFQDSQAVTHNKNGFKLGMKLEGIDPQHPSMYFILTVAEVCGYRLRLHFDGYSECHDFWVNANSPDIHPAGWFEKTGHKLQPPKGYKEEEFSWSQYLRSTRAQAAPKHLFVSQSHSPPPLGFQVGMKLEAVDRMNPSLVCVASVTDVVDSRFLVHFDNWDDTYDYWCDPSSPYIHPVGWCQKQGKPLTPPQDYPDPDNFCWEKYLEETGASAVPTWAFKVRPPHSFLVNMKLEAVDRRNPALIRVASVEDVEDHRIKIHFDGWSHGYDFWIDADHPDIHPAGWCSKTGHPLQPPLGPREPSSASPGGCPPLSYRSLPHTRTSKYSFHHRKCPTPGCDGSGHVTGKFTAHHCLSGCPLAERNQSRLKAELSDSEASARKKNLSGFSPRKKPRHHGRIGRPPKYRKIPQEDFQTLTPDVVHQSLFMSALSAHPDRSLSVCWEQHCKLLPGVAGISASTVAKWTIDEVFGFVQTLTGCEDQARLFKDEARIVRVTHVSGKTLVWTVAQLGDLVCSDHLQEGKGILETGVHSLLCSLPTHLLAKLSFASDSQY
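First, the protein-peptide complex forms for 30 min at room temperature (L3MBTL1 50 nM, biotinylated H3K9me1 peptide 75 nM). Next, compounds are pin-transferred and incubated 30 min. Finally, AlphaScreen beads are added and read after 30 min.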
Hits are given with their value; – = inactive; ? = inconclusive; · = no result shown; [ ] = another dose, or the depositor's remark. Rows were chosen to be rich in hits. Some 0.89% of all compounds tested hit in one or more screens of this group. Unless noted, the call rests on the fitted dose curve; in most records, active means well fitted curve in the direction sought with a large enough effect; inconclusive means small, poorly fitted or top-dose-only effect, or another doubt; inactive means no such curve, though single readings can be large; an effect the other way counts as inactive or inconclusive.

SMILES | Six1-Eya2 inh | Eya2 inh | CBFb-RUNX1 inh | MBNL1 CUG block | CtBP-E1A inh | L3MBTL1 inh
COc1ccc(CNS(=O)(=O)c2cc3c(cc2Cl)NC(=O)CO3)cc1 | – | ? | · | – | – | –
COC(=O)[C@@]12C[C@@H](CC(=O)NCc3cccc4ccccc34)C(=O)N(Cc3ccco3)C1=CCC(C)(C)C2 | – | · | · | · | – | ·
O=C(N/N=C/c1cc(Cl)ccc1O)c1cccnc1 | -67.6 | – | · | ? | -91.4 | –
Cc1cc(C)cc(O)c1 | · | · | – | · | · | ·
CN(C)S(=O)(=O)c1cccc(CNCC2COc3ccccc3O2)c1 (stereo not drawn) | – | – | · | – | – | ·
COc1ccc(S(=O)(=O)Nc2ccc3c(c2)C(=O)N([C@H](C)CO)C[C@H](C)[C@@H](CN(C)Cc2ccncc2)OCCCC[C@@H](C)O3)cc1 | – | · | · | · | – | ·
Cc1cc(NC(=O)c2ccc(Cn3nc(C)c(Br)c3C)o2)no1 | -70 | – | – | – | – | ·
O=C1/C(=C/c2ccc(C(=O)O)cc2)CCC/C1=C\c1ccc(C(=O)O)cc1 | -67 | – | – | · | – | –
O=C(CNC(=O)c1ccco1)N/N=C/c1ccc(O)cc1O | -86 | – | · | – | · | ·
O=C1C(Cl)=C(NC(=O)c2ccccc2)C(=O)C(Cl)=C1NC(=O)c1ccccc1 | -72.6 | – | · | – | – | ·
O=C(Cn1cncn1)N/N=C/c1ccccc1O | -85 | – | – | – | -94 | ·
CC(C)OC(=O)CSc1nnc(-c2ccccc2)n1N | – | – | – | – | – | ·
Cc1ccc2nc3ccc(N4CCCC4)nn3c(=O)c2c1 | – | – | – | ? | – | –
NNC(=O)c1ccc(CSc2cccc3cccnc23)cc1 | – | – | – | – | – | –
O=c1c(-c2c(O)cc(O)c3c(=O)cc(-c4ccc(O)cc4)oc23)c(-c2ccc(O)cc2)oc2cc(O)cc(O)c12 | -68 | – | · | – | – | ·
COC(=O)[C@@H]1C[C@H]1[C@@H](NS(=O)(=O)c1ccc2ccccc2c1)c1ccccc1 | · | · | – | · | · | ·
c1ccc(-c2nn[nH]n2)cc1 | – | – | – | – | – | –
CC(=O)Nc1cccc(-c2ccnc3c2CC(C)(C(=O)NCc2ccc(N(C)C)cc2)O3)c1 (stereo not drawn) | – | · | · | · | – | ·
CCOC(=O)C1=C(COC(=O)C(CC)Oc2ccccc2)NC(=O)NC1C (stereo not drawn) | – | – | · | · | – | –
CCOc1ccc(NC(=O)NCc2ccccn2)cc1 | – | – | · | – | – | ·
Cn1c2cc(B(O)O)sc2c2cnn(Cc3ccc(F)cc3F)c(=O)c21 | · | – | · | · | · | –
O=C(CCC(=O)Nc1cc(C(F)(F)F)ccc1Cl)N/N=C\c1cc([N+](=O)[O-])ccc1O | – | – | · | – | -67 | ·
Cc1nnc(SCC(=O)Nc2nccs2)s1 | – | – | – | – | – | –
O=C(Cn1nc2ccccc2n1)N/N=C/c1cc([N+](=O)[O-])ccc1O | ? | – | – | ? | · | 7.9µM
O=C(Nc1cccc(Cl)c1)Nn1cnnc1 | – | – | – | 25µM | – | –
SMILES | Six1-Eya2 inh | Eya2 inh | CBFb-RUNX1 inh | MBNL1 CUG block | CtBP-E1A inh | L3MBTL1 inh
CC1=CN2C(=N)/C(=C/c3ccco3)C(=O)N=C2S1 | – | – | – | ? | – | –
CCN(CC)S(=O)(=O)c1cccc(C(=O)N/N=C(\C)c2ccc(O)cc2O)c1 | -66.5 | – | – | – | ? | 14.1µM
CCN1CCN(c2cc(N3CCN(C(=O)c4ccco4)CC3)c3c4c(onc24)-c2ccccc2C3=O)CC1 | ? | – | · | ? | ? | ·
COc1ccc(CNC(=O)CSc2cccc3cccnc23)cc1 | – | – | – | – | – | ·
CSCCC1NC(=O)N(C(C)C(=O)Nc2cc(Cl)cc(Cl)c2)C1=O (stereo not drawn) | – | – | – | – | – | –[11.4 µM]
O=C(NNC(=S)Nc1ccc(Cl)c(Cl)c1)c1ccccn1 | -89.9 | – | – | – | · | –
CCOC(=O)C1CCN(C(=O)c2ccc(S(=O)(=O)Nc3ccccc3Cl)cc2)CC1 | – | – | · | · | – | –
O=C(COC(=O)c1cccnc1Cl)Nc1cc(S(=O)(=O)N2CCCCC2)ccc1Cl | – | – | – | – | – | –
CSS(=O)(=O)c1cccc2cccnc12 | ? | ? | – | – | -70 | –
NS(=O)(=O)c1ccc(N/N=C/c2ccc(O)c(O)c2O)c([N+](=O)[O-])c1 | ? | – | · | ? | ? | 2.8µM
COc1cc(NC(=O)c2cc(=O)[nH]c3ccc(S(=O)(=O)N4CCOCC4)cc23)cc(OC)c1 | – | – | · | · | – | –
Cc1c(Cl)cccc1NC(=S)C(=C([O-])c1ccc(Cl)s1)[n+]1ccccc1 | – | · | · | · | – | ·
COC(=O)c1ccccc1NC(=O)COC(=O)c1ccccc1N=Nc1ccc(N(C)C)cc1 | ? | – | – | · | ? | 10µM
Cc1cccc(NC(=O)CSc2cccc3cccnc23)c1C | ? | – | · | – | -79 | –[2.29 µM]
CC12CCC(=O)N1C(C(=O)NNC(=O)c1ccccc1)CS2 (stereo not drawn) | – | – | · | · | – | –
NC(Cc1ccc(Cl)cc1)c1csc(Nc2cc(NCCCO)ncn2)n1 (stereo not drawn) | -69.6 | · | · | · | -78.3 | ·
Cc1ccc(C(=O)Nc2nc(-c3ccccn3)cs2)cc1S(=O)(=O)N1CCOCC1 | -91 | – | · | · | -92 | ?
Cc1ccc(S(=O)(=O)N2CCN(c3ccccc3)CC2)cc1C(N)=O | – | – | – | – | – | –
Cc1cccc(/C=N/NC(=O)CN2CCCCCCC2)c1 | – | – | – | – | – | –
CN(C)c1cccc(C(=O)OCC(=O)N(C)c2ccccc2)c1 | – | – | · | – | – | ·
COc1ccccc1-c1cccc(-c2nc(C(=O)N3CCCCC3)cc3c2[C@@H](CCO)N(S(=O)C(C)(C)C)C3)c1 (stereo partly drawn) | – | · | · | · | – | ·
CCS(=O)(=O)NCC(c1cccnc1)N1CCN(c2ccccc2)CC1 (stereo not drawn) | – | – | – | – | – | –
Oc1ccc(N=Nc2ccccc2-c2nn[nH]n2)c(O)c1 | -86 | – | · | ? | · | ·
CCC1CCCCN1C(=O)Nc1cc(Cl)ccc1OC (stereo not drawn) | – | – | – | – | – | –
Oc1cc(-c2cccnc2)cc2cccnc12 | · | – | · | · | · | 7.9µM
SMILES | Six1-Eya2 inh | Eya2 inh | CBFb-RUNX1 inh | MBNL1 CUG block | CtBP-E1A inh | L3MBTL1 inh
COc1ccc(Cc2c(O)nc(SCC(=O)c3ccc(OC)cc3)[nH]c2=O)cc1 | -86.4 | – | – | – | · | –
Cc1cc(C)n(CCC(=O)N/N=C/c2ccc(O)cc2)n1 | – | – | – | – | – | –
COc1cccc(C(NC(C)=O)c2ccc3cccnc3c2O)c1 (stereo not drawn) | -67 | – | · | – | -91 | ?
Cc1cc(C)n(-c2ccc(C(=O)Nc3ccc(C)c(S(=O)(=O)N4CCOCC4)c3)cc2)n1 | -73 | – | – | – | -76 | –
O=[N+]([O-])c1ccc2c(c1)S(=O)(=O)C=C2 | · | – | – | · | · | ·
c1ccc(-c2ccc(-c3ccccn3)nn2)nc1 | · | – | – | – | · | 3.5µM
COc1cc2[nH]cc(C(=O)NCc3cccs3)c(=O)c2cc1OC | ? | · | · | · | -73 | ·
